Only some compounds are listed: those with a hit (about 3% of all), similar ones and a draw of the others.
TRPM1 prom inh = inhibitors of MITF-dependent TRPM1 promoter reporter, primary screen, cell-based, SK-MEL-5, single point, luciferase | SK-MEL-5 TRPM1 promoter luciferase, 24 h | inhibition, % at 12.5 µM | 330,000 compounds, 0.83% hits | AID 488899, 2010;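 active means mean inhibition across replicates of 60% or more, whatever share of single replicates reaches that level; inconclusive means some that reach 60%, reason not given; inactive means mean inhibition across replicates below 60%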
CF NFkB inh = inhibitors of PAF-induced NF-kB signaling, primary screen, cell-based, GFP fluorescence, uHTS | KKLEB NF-kB-GFP reporter, GFP fluorescence overnight | inhibition, % at 5 µM | 360,000 compounds, 0.86% hits | AID 588850, 2011;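 active means at least 50% inhibition at 5 µM, scaled per plate between neutral and stimulator controls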;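 further: PAF is a Pseudomonas aeruginosa culture filtrate used as stimulus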
LMP1 NFkB inh = EBV LMP1-driven NF-kappaB luciferase reporter inhibitors, primary screen, cell-based, luminescence, single point; 350,000 compounds, 0.69% hits; inhibition, % at 12.5 µM; LMP1-induced NF-kappaB luciferase reporter cells; in the data active means inhibition above about 41%; inconclusive means no clear call, values can overlap the other calls
KKLEB cytotox = cytotoxicity in KKLEB CF airway cells, primary screen, cytotoxicity control for CF NF-kB inhibitor project, cell-based, uHTS, fluorescence assay plates; activity change (cytotoxicity), % at 5 µM; 360,000 compounds, 0.36% hits; KKLEB CF airway cells viability, ATPlite luminescence, overnight; hits give low values; cells stimulated with P. aeruginosa culture filtrate;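 active means corrected activity change at or below -50% at 5 µM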
HIF-2a block = HIF-2a reporter inhibitors, primary screen, luminescence, 786-0 RCC cells. 786-0 RCC cells HIF-2a reporter, luciferase luminescence, overnight. inhibition, % at 18.8 µM. 360,000 compounds, 0.72% hits;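 active means inhibition of the luminescence signal of 40% or more relative to plate controls, in a single-dose primary screen at 18.75 µM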
Peg3 promoter = Peg3 promoter-driven luciferase inhibitors, primary screen, cell-based, HeLa, luciferase luminescence | HeLa PEG-Prom luciferase reporter, overnight | inhibition, % at 20 µM | 360,000 compounds, 1.7% hits;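 active means inhibition of at least 50% at 20 µM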
CF NFkB inh conf = inhibitors of PAF-induced NF-kB signaling, retest, confirmation, cell-based, GFP fluorescence, single concentration. shares compounds with CF NFkB inh. 1,300 compounds, 64% hits. KKLEB CF airway cells, overnight. AID 602472, 2012. inhibition, % at 5 µM; in the data active means inhibition above about 40%;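 further: stimulus PAF is a Pseudomonas aeruginosa filtrate and not platelet activating factor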
Mdm2-MdmX confirm = retested Mdm2-MdmX interaction blockers, confirmation, cell-based, luminescence, single concentration, set 2; SaOS-2 split-luciferase Mdm2/MdmX complementation; 740 compounds, 99% hits; inhibition, % at 8 µM; shares compounds with HIF-2a block;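 active means mean inhibition of the luminescence signal across two replicates at or above 26 percent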
Target sequence (O15151 whole entry, looked up): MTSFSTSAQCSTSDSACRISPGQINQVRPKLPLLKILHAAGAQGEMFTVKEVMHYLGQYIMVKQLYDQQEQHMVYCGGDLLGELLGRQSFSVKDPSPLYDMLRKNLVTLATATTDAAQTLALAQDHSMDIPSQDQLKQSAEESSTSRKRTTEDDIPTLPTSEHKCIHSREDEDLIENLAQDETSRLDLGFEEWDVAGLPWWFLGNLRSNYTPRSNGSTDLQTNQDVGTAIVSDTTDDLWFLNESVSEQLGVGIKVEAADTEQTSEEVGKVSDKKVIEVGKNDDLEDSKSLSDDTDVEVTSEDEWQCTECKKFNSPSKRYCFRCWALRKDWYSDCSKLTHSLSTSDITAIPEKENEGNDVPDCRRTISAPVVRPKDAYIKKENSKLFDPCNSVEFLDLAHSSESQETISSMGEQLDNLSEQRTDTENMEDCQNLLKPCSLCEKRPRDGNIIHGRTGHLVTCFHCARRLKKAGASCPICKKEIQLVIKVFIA
Target sequence (Q00987 whole entry, looked up): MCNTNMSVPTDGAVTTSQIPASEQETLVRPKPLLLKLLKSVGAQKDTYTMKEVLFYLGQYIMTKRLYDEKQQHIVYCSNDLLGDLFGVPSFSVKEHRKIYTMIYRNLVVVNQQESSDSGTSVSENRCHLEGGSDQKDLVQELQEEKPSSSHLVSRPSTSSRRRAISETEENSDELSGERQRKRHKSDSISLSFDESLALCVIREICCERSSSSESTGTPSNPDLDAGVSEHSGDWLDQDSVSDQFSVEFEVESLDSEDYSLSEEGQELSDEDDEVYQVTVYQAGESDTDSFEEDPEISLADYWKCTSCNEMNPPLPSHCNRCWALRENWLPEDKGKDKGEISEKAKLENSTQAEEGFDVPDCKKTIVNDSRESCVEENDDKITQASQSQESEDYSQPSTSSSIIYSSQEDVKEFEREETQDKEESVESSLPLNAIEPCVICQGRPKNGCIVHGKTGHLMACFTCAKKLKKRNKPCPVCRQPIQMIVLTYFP
HIF-2a inh conf = HIF-2a reporter inhibitor retest, confirmation, luminescence, 786-0 RCC cells; HIF-2a luciferase reporter luminescence, overnight; shares compounds with HIF-2a block; 1,800 compounds, 56% hits; AID 651580, 2012; inhibition, % at 18.8 µM;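 active means mean inhibition across four replicates of at least 40 percent at the single tested concentration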
HIF-1a cs = HIF-1a luciferase reporter signal reduction – MiaPaCa-2 cells, single concentration, counter-screen for HIF-2a inhibitor project, confirmation | 1,800 compounds, 72% hits | inhibition, % at 18.8 µM | MiaPaCa-2 HIF-1a luciferase reporter, desferoxamine, overnight | AID 651589, 2012 | shares compounds with HIF-2a block;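 active means mean inhibition of the reporter signal across four replicates at the single tested dose of 50% or more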
Large screens that a line does not name were inactive (follow-up assays come after a bar, where shown).

O=C(c1nnsc1S(=O)c1ccc(Cl)cc1)N1CCOCC1 (configuration not stated)	TRPM1 prom inh 88, CF NFkB inh 84, Peg3 promoter 101 | CF NFkB inh conf 105 | Mdm2-MdmX confirm 102
Cc1ccc(CC2(C)C(=O)Nc3c(Cl)ccc(Cl)c32)cc1 (configuration not stated)	none (no result: TRPM1 prom inh, LMP1 NFkB inh)
CCOc1ccc(OCCC(=O)OCC(=O)c2c(N)n(CC(C)C)c(=O)n(C)c2=O)cc1	none (no result: TRPM1 prom inh)
CCc1cc(SC#N)cc(C)c1NC(=O)CCl	CF NFkB inh 66, HIF-2a block 46 | CF NFkB inh conf 54 | HIF-2a inh conf 47 | HIF-1a cs 62
N#C/C(=C\c1cccc(NC(=O)c2ccccc2Cl)c1)C(=O)NCCc1ccccc1	CF NFkB inh 82, HIF-2a block 80 | CF NFkB inh conf inactive | HIF-2a inh conf 45 | HIF-1a cs 93
CCCCCCC(=O)Oc1cccc(C2=CC(=O)CC(C)(C)C2=O)c1	none (no result: TRPM1 prom inh)
CC(C)Cn1c(N)c(C(=O)NCC2CCCO2)c2nc3ccccc3nc21 (configuration not stated)	none
O=c1c2ccccc2c2ccccc2c(=O)n1Nc1ccccc1	none (no result: TRPM1 prom inh)
O=C(c1ccc(S(=O)(=O)c2cccc(Cl)c2)c([N+](=O)[O-])c1)N1CCN(Cc2ccccc2)CC1	CF NFkB inh 78 | CF NFkB inh conf inactive | Mdm2-MdmX confirm 101
O=C(CCCN1CCN(c2ccccc2)CC1)c1ccc(F)cc1	none (no result: TRPM1 prom inh)
N#CC(C#N)=C1C=CC=CN1/C(=C\c1ccco1)C(=O)c1ccccc1	TRPM1 prom inh 104, CF NFkB inh 96, HIF-2a block 91, Peg3 promoter 99 | CF NFkB inh conf 68 | HIF-2a inh conf 98 | HIF-1a cs 105
O=C(Nc1ccc(N2CCCC2)c(Cl)c1)c1ccc([N+](=O)[O-])o1	TRPM1 prom inh 73, CF NFkB inh 70, HIF-2a block 84, Peg3 promoter 110 | CF NFkB inh conf inactive | HIF-2a inh conf 50 | HIF-1a cs 107
CCCCNC(=O)C(NC(=O)c1ccccc1)C(=O)c1ccccc1 (configuration not stated)	none (no result: TRPM1 prom inh, CF NFkB inh, LMP1 NFkB inh, KKLEB cytotox, Peg3 promoter)
CN1CCN(S(=O)(=O)c2ccc(Sc3nnnn3-c3ccccc3)c([N+](=O)[O-])c2)CC1	TRPM1 prom inh 88, CF NFkB inh 88, HIF-2a block 67, Peg3 promoter 91 | CF NFkB inh conf 64 | Mdm2-MdmX confirm 102 | HIF-2a inh conf inactive | HIF-1a cs 100
O=C(Cn1ncc(Cl)c(Cl)c1=O)Nc1ccc2c(c1)OCO2	TRPM1 prom inh 79, CF NFkB inh 64, HIF-2a block 95, Peg3 promoter 96 | CF NFkB inh conf inactive | Mdm2-MdmX confirm 103 | HIF-2a inh conf inactive | HIF-1a cs 104
BrC(=C\c1ccccc1)/C=N/n1cnnc1	TRPM1 prom inh 83, CF NFkB inh 58, LMP1 NFkB inh inconclusive, HIF-2a block 61, Peg3 promoter 111 | CF NFkB inh conf inactive | HIF-2a inh conf inactive | HIF-1a cs 97
CC(C)(C)n1nnnc1C(c1ccccc1)N1CCN(c2ncccc2C(F)(F)F)CC1 (configuration not stated)	none (no result: TRPM1 prom inh, CF NFkB inh, LMP1 NFkB inh, KKLEB cytotox, Peg3 promoter)
COc1ccccc1-c1cc(C(F)(F)F)nc(S(C)(=O)=O)n1	TRPM1 prom inh 92, CF NFkB inh 69, HIF-2a block 78, Peg3 promoter 105 | CF NFkB inh conf 40 | Mdm2-MdmX confirm 102 | HIF-2a inh conf 68 | HIF-1a cs 105
O=C(Nc1ccc2nc3n(c(=O)c2c1)CCCCC3)c1cc([N+](=O)[O-])ccc1F	TRPM1 prom inh 67, CF NFkB inh 71, HIF-2a block 46, Peg3 promoter 108 | CF NFkB inh conf inactive | HIF-2a inh conf inactive | HIF-1a cs 105
COc1ccc(-c2cc(-c3nc4ccccn4c3NCc3ccccc3)ccc2OC)cc1	TRPM1 prom inh 85, CF NFkB inh 71, Peg3 promoter 100 | CF NFkB inh conf 97 | Mdm2-MdmX confirm 102
Cc1ccc(S(=O)(=O)N2CC3C(=O)C[C@@H](c4ccccc4)N(S(=O)(=O)c4cccc(Cl)c4)C3CC2c2ccccc2)cc1 (some centres not stated)	none (no result: TRPM1 prom inh, CF NFkB inh, LMP1 NFkB inh, KKLEB cytotox, Peg3 promoter)
Cc1nn(-c2ccccc2)c(Cl)c1C(=O)N1CCN(c2ncnc3c2cnn3-c2ccccc2)CC1	CF NFkB inh 63, LMP1 NFkB inh 53, Peg3 promoter 114 | CF NFkB inh conf 73 | Mdm2-MdmX confirm 100
COc1ccc(/C=C/C(=O)N(C)CC(=O)Nc2cccc(F)c2)cc1S(=O)(=O)N1CCCCC1	none
COc1ccccc1-c1cnc(C(O)c2cc(C)c(OC)c(C)c2)[nH]1 (configuration not stated)	none (no result: TRPM1 prom inh, LMP1 NFkB inh)
O=C(Cn1ncc(Cl)c(Cl)c1=O)c1ccc2c(c1)OCCO2	CF NFkB inh 79, HIF-2a block 81, Peg3 promoter 90 | CF NFkB inh conf inactive | Mdm2-MdmX confirm 103 | HIF-2a inh conf inactive | HIF-1a cs 103
Cc1cn([C@H]2C[C@H](O)[C@@H](/C=C/C(=O)NCCc3cccs3)O2)c(=O)[nH]c1=O	none (no result: TRPM1 prom inh, LMP1 NFkB inh)
C/C(COc1ccccc1)=N\NC(=O)c1nnn(-c2nonc2N)c1CSc1ccc(C)cc1	none (no result: TRPM1 prom inh)
CC(C)CC(N)c1csc(Nc2ccccn2)n1 (configuration not stated)	none (no result: TRPM1 prom inh, LMP1 NFkB inh)
CC(=O)c1ccc2c(c1)N(Cc1ccccc1Cl)C(=O)C(C)S2 (configuration not stated)	none (no result: TRPM1 prom inh, LMP1 NFkB inh)
Cc1ccc([N+](=O)[O-])cc1NC(=O)c1ccc2c(c1)OCO2	none
CCc1ccccc1NC(=O)CN(C)C(=O)Cn1ncc(Cl)c(Cl)c1=O	TRPM1 prom inh 89, CF NFkB inh 52, LMP1 NFkB inh 71, HIF-2a block 98, Peg3 promoter 107 | CF NFkB inh conf 56 | HIF-2a inh conf inactive | HIF-1a cs 106
O=S1(=O)CCC(NC(=S)SCCOc2ccccc2)C1 (configuration not stated)	CF NFkB inh 58, HIF-2a block 50 | CF NFkB inh conf 86 | HIF-2a inh conf 48 | HIF-1a cs 67
CCn1cc(/C=C(\NC(=O)c2ccccc2)C(=O)NCCN2CCOCC2)c2ccccc21	none (no result: TRPM1 prom inh)

From PubChem
